About 79,000 compounds went through this panel and 15% of them were active in at least one assay; those are over-represented in the sample as a whole. A number with no mark means an inactive call. Calls of active or inactive are those of the source. No stated cut-off is given here; in the data, active means growth inhibition above about 70%; inactive means the rest.
Key:
[1] = NCI Yeast Anticancer Drug Screen. Data for the rad50 strain (AID 155);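 further: 0% = growth of vehicle-only cultures of the same strain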; settings: S. cerevisiae rad50 strain growth inhibition, active compounds read high
Method in brief: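 Yeast carrying a defined DNA repair defect were exposed to test compounds, and growth was compared with vehicle-treated controls to give percent inhibition.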

[2] = NCI Yeast Anticancer Drug Screen. Data for the mec2-1 strain (AID 157); settings: S. cerevisiae mec2-1 strain, active compounds read high
Method in brief: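 Each compound was tested on mec2-1 yeast, a strain altered in DNA damage repair or cell cycle control. Growth inhibition is reported relative to vehicle.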

[3] = NCI Yeast Anticancer Drug Screen. Data for the sgs1 mgt1 strain (AID 161);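 further: 0% = growth of cultures given vehicle only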; settings: S. cerevisiae sgs1 mgt1 strain, active compounds read high
Method in brief: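 Mutant yeast exposed to compound; growth scored against vehicle-only wells.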

[4] = NCI Yeast Anticancer Drug Screen. Data for the cln2 rad14 strain (AID 165);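 further: 0% = growth equal to vehicle treated cultures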; settings: S. cerevisiae cln2 rad14 strain, active compounds read high
Method in brief: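 Test compounds were added to cln2 rad14 yeast cultures; inhibition of growth was then determined by comparison with vehicle treatment.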

[5] = NCI Yeast Anticancer Drug Screen. Data for the bub3 strain (AID 167); settings: S. cerevisiae bub3 mutant strain, active compounds read high
Method in brief: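 Compounds were applied to a genetically altered yeast strain carrying a cell-cycle control defect. Growth inhibition was scored against vehicle-treated controls.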

[6] = NCI Yeast Anticancer Drug Screen. Data for the mlh1 rad18 strain (AID 175); settings: S. cerevisiae mlh1 rad18 strain growth inhibition, active compounds read high
Method in brief: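 Inhibition values reflect reduced growth of mutant yeast versus vehicle-treated controls following compound exposure; the mutations affect DNA damage repair.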

[7] = at 5.0 µM (retest, dose inferred, filed as 0.5)
[8] = at 50.0 µM (retest, dose inferred, filed as 5.0)

Row | SMILES | growth inhibition [1, 7] | growth inhibition [1, 8] | growth inhibition ([1]; at 50.0 µM) | growth inhibition [2, 7] | growth inhibition [2, 8] | growth inhibition ([2]; at 50.0 µM) | growth inhibition [3, 7] | growth inhibition [3, 8] | growth inhibition ([3]; at 50.0 µM) | growth inhibition [4, 7] | growth inhibition [4, 8] | growth inhibition ([4]; at 50.0 µM) | growth inhibition [5, 7] | growth inhibition [5, 8] | growth inhibition ([5]; at 50.0 µM) | growth inhibition [6, 7] | growth inhibition [6, 8] | growth inhibition ([6]; at 50.0 µM)
1 | Cc1c(O)ccc(C(=O)CCl)c1O | -147% | 38% | 58.8% | -44% | 5% | 61.6% | -53% | 42% | 60.4% | -55% | -11% | 12.9% | -69% | -3% | 41.4% | -111% | 33% | 68.3%
2 | S=C1NC2=C(CSC/C2=C\c2ccccc2)C(c2ccccc2)N1 (configuration not stated) | 10% | 96% (active) | 60.2% | -8% | 97% (active) | 58.2% | 8% | 97% (active) | 65.2% | 26% | 96% (active) | 68.8% | -45% | 96% (active) | 73.1% (active) | 35% | 97% (active) | 72.3% (active)
3 | O=C(O)Cc1cccc2c(=O)c3cccc([N+](=O)[O-])c3[nH]c12 | 32% | 87% (active) | 74.6% (active) | 24% | 83% (active) | 58% | 24% | 60% | 53.1% | 28% | 79% (active) | 65% | 22% | 85% (active) | 45.5% | 28% | 86% (active) | 69.8%
4 | NCCC(N)P(=O)(O)O (configuration not stated) | -166% | -150% | 20.6% | -46% | -48% | 16.2% | -61% | -60% | -3.9% | -61% | -51% | 16.6% | -74% | -71% | 13% | -141% | -111% | 0.45%
5 | C=C(C)CCC(=C)C | 22% | 91% (active) | 48.7% | 3% | 47% | 14.1% | 11% | 63% | 42.4% | -4% | 26% | 29.8% | -2% | 2% | -35.2% | 16% | 64% | 42%
6 | C/C(=N\NC(=S)N(C)C)c1cccc(C)n1 | 76% (active) | 98% (active) | 99.2% (active) | 84% (active) | 99% (active) | 99.3% (active) | 84% (active) | 99% (active) | 99.2% (active) | 89% (active) | 99% (active) | 99% (active) | 70% (active) | 98% (active) | 99.3% (active) | 95% (active) | 98% (active) | 99.3% (active)
7 | Cc1ccc(COCO)c(O)c1 | -1% | -8% | -6.7% | 0% | 2% | 35.8% | 2% | -4% | -10.8% | -7% | -3% | -18.1% | -3% | -4% | -0.15% | -1% | -4% | -16.4%
8 | COc1c2c(cc3ccc(=O)oc13)C(Cl)C(Cl)O2 (configuration not stated) | 7% | 97% (active) | 77.7% (active) | 4% | 98% (active) | 84.8% (active) | 10% | 98% (active) | 92.8% (active) | -16% | 97% (active) | 18.9% | 9% | 98% (active) | 91.2% (active) | 14% | 97% (active) | 97.7% (active)
9 | Clc1cc[c]([Sn]([Cl])([O][Sn]([Cl])([c]2ccc(Cl)cc2)[c]2ccc(Cl)cc2)[c]2ccc(Cl)cc2)cc1 | 89% (active) | 97% (active) | 86.5% (active) | 95% (active) | 98% (active) | 88.5% (active) | 96% (active) | 97% (active) | 87.6% (active) | 42% | 98% (active) | 81.5% (active) | 97% (active) | 98% (active) | 87% (active) | 90% (active) | 95% (active) | 92.7% (active)

From PubChem BioAssay (NCI)
